# Experimental data: paper PMC7819943, “Rice protein-binding microarrays: a tool to detect cis-acting elements near promoter regions in rice”
# Over roughly 68,000 sequences, “fluorescence intensity (a.u.)” has its median near 9,100; the highest 2% begin near 16,000. Many of the other results were omitted from the sample, so the highest values are more common in it than they were.
# Target: OsWRKY34 (Oryza sativa, UniProt Q0JBA9 1-250)
# Test: protein-binding microarray (RPBM); PBS, 2% BSA, 51.3 ng/ul salmon testes DNA, 50 uM zinc acetate, 200 nM TF, 25 C, 1 h; high values mean tight binding
# Conditions: protein: recombinant; tags: N-terminal polyhistidine and DsRed monomer fusion (pET32a); label: CyDye5-dUTP incorporated in the synthesized complementary strand; 3' TTTTT single-stranded linker to array surface; dsDNA, one strand shown
# Outline: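 For the binding signal, per-feature fluorescence intensity was read in arbitrary units on an Axon 4000B scanner. Before scanning, a 2% BSA-blocked custom Agilent array made double-stranded with Cy5-dUTP was washed after 1 h at 25 °C with 200 nM protein and 50 µM zinc acetate. The proteins were Ni–NTA-purified transcription factors with N-terminal polyhistidine and DsRed fusions, expressed in E. coli BL21-CodonPlus.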
# Chain of OsWRKY34 (Q0JBA9 entry or part of it): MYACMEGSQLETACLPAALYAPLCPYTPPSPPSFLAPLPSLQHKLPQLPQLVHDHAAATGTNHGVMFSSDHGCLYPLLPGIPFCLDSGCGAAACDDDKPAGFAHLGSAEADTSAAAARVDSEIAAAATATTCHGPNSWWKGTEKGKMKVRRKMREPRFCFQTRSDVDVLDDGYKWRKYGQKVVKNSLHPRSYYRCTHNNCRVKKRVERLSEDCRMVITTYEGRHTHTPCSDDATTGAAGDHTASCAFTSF
row,Sequence,binding signal
1,AGGTGTGTATCGTACCGTGGCGGGCGCTTTCCTGGTGGGGCGGAGTCACCTAGTGCAG,10200 fluorescence intensity (a.u.)
2,CGGTGGGGAGGCCGGGAGGGAGGAGGAGAGAAGAGGAGTGCGGAGTCACCTAGTGCAG,9450 fluorescence intensity (a.u.)
3,ACTTTTTCCGAACCAAAATGGACTTCTTCCTTACGGTTACCGGAGTCACCTAGTGCAG,8390 fluorescence intensity (a.u.)
4,TTGATTTTTTTAGCACATGTTTGACCGTTCGTCTTATTAACGGAGTCACCTAGTGCAG,13200 fluorescence intensity (a.u.)
5,CGCCGCCGCTCCAGCTCCAGCCGCCCGTGCTCCCTCGCGGCGGAGTCACCTAGTGCAG,8200 fluorescence intensity (a.u.)
6,ATACTCCCTCCGTTTCAAAATGTTTGACACCGTTGACTTTCGGAGTCACCTAGTGCAG,12500 fluorescence intensity (a.u.)
7,AAGGGTGTATTTATTGGTGCAATAGCGTTTTTGTTTGACCCGGAGTCACCTAGTGCAG,8690 fluorescence intensity (a.u.)
8,CTCAGTATTGGGTTGGGTGGTGGTGGCGGCGGTGGCAGTGCGGAGTCACCTAGTGCAG,13700 fluorescence intensity (a.u.)
9,TTATGAGGGTAAGTTTGTATTTGTCATATTTGGGTTGCTACGGAGTCACCTAGTGCAG,8110 fluorescence intensity (a.u.)
10,CTCTCTTGCCTCTCCTGTCTCTTTCTCGGATTTTTCTCATCGGAGTCACCTAGTGCAG,9020 fluorescence intensity (a.u.)
11,TGTATCTCAAATTCTTTCAGTTGGTTTTGTGCTCTTTTTACGGAGTCACCTAGTGCAG,8920 fluorescence intensity (a.u.)
12,CGCTGCTTCTGATCATCTCCCGTTCTTGCATTCTTCTTCTCGGAGTCACCTAGTGCAG,19400 fluorescence intensity (a.u.)
13,TCCACCCATCGTTCTCATGACCTGCCAACCCCATCCCAGCCGGAGTCACCTAGTGCAG,10000 fluorescence intensity (a.u.)
14,CATGCCAATCATAAATAATGACATATTGGTTGACTTTTTGCGGAGTCACCTAGTGCAG,11000 fluorescence intensity (a.u.)
15,CGTGTCGCACCACATCCAGCGTCCCACGGCCTACCACCGCCGGAGTCACCTAGTGCAG,8700 fluorescence intensity (a.u.)
16,CTCCTGCTTCTCTGTTCTTTCCATTCTCCTCCTTTTTTTCCGGAGTCACCTAGTGCAG,14600 fluorescence intensity (a.u.)
17,CTCTTTTTTTTTCTTCCACTACGCTCCAAAACTTCTCTCCCGGAGTCACCTAGTGCAG,8790 fluorescence intensity (a.u.)
18,TGTGCGCGTGTTGTTTTTTTGGCTTCTTTTTCGCTTGCCACGGAGTCACCTAGTGCAG,11400 fluorescence intensity (a.u.)
19,CGGCGGAGGAGGAGGAGGAGGGGTGGGGAAGAAGAGGGGACGGAGTCACCTAGTGCAG,22800 fluorescence intensity (a.u.)
20,GGATTTTGACTTTTTACTTGCACTGTTTGACTATTCGTCTCGGAGTCACCTAGTGCAG,18600 fluorescence intensity (a.u.)
21,GGGAGGGGTGCGGCGCGGTGGCGCTGGAGCGGAGGAGCGTCGGAGTCACCTAGTGCAG,9990 fluorescence intensity (a.u.)
22,ACTCGTTGACCAAAGGGAGTGGAGTTTGAAAGGGTGGGAGCGGAGTCACCTAGTGCAG,14600 fluorescence intensity (a.u.)
23,TTGTTCTCTTTTTTTTTGCGTGCGTTGACTTTATCTTCAACGGAGTCACCTAGTGCAG,19900 fluorescence intensity (a.u.)
24,TAAGACGTTTTGACTTTGGTCAAACTGTTTGGTCAAAGTCCGGAGTCACCTAGTGCAG,10600 fluorescence intensity (a.u.)
25,ATACGTCATTTGTATTTGAGTCGGTTTTTAAGTTCCTCCGCGGAGTCACCTAGTGCAG,12200 fluorescence intensity (a.u.)
26,TTGTCTCCTATCTTGTGCCGTGCCTTCTTAAACCATTGCTCGGAGTCACCTAGTGCAG,8610 fluorescence intensity (a.u.)
27,CTCTCTCTGCTCGAGCCCGAGTAGCCCTCGTCGTCATTCTCGGAGTCACCTAGTGCAG,8950 fluorescence intensity (a.u.)
28,TATGTTCATTTCCTTATTTGCCTCTCGTCATGTCTCTTGACGGAGTCACCTAGTGCAG,10200 fluorescence intensity (a.u.)

row,Sequence,binding signal
1,CCTTTCGTTTTATATTATAATTCGTTTTGACTTTTTTCTTCGGAGTCACCTAGTGCAG,10500 fluorescence intensity (a.u.)
2,TCCCAACCACACCCACCCACCCGCCCAATCCATCCACCAACGGAGTCACCTAGTGCAG,8860 fluorescence intensity (a.u.)
3,AGATTTGGTTTTTTAGGCCGGTTTTTCGTTTTGTCGCCCTCGGAGTCACCTAGTGCAG,8750 fluorescence intensity (a.u.)
4,GGGTTGGGTGGGTGCTGTAATATGGGGAGATACTGACTACCGGAGTCACCTAGTGCAG,19200 fluorescence intensity (a.u.)
5,CTCTAATTTTCTTTGCGTGTTCCATCATCAATATGGTATTCGGAGTCACCTAGTGCAG,10700 fluorescence intensity (a.u.)
6,CACTCTGCCTCACCTCACCTCACCTCACGTCCTCACCTCCCGGAGTCACCTAGTGCAG,10300 fluorescence intensity (a.u.)
7,TGAAAGGGGTTGATGTGTGGTGAAGGGTAGGTAATTTGTACGGAGTCACCTAGTGCAG,10700 fluorescence intensity (a.u.)
8,GTTCATTTTATAGTCTAGCAAAATTTCCTCTCTTTTTTTTCGGAGTCACCTAGTGCAG,10700 fluorescence intensity (a.u.)
9,CAGGTCATTTTGGTGTGTGCTTTGCGGTATTAACTCGTGCCGGAGTCACCTAGTGCAG,8700 fluorescence intensity (a.u.)
10,ATCTCTTAACCTTTTTCTTATTACCAAACATGCTAACGGTCGGAGTCACCTAGTGCAG,8030 fluorescence intensity (a.u.)
11,ATTTTAATGTATGACGCCGTTGACTTTTTGTCCAACGTTTCGGAGTCACCTAGTGCAG,25600 fluorescence intensity (a.u.)
12,CTGTAGAGAAATACTACACTACTGTACACTACATTCCTGCCGGAGTCACCTAGTGCAG,8350 fluorescence intensity (a.u.)
13,GCGGCGCGGCGGGGAGGAGGGAGGGGTGGCGTTGAGGTGGCGGAGTCACCTAGTGCAG,19300 fluorescence intensity (a.u.)
14,GGCTCGTGCACCTGCTCTCGTCTTTTCCACCGCTTTTTTTCGGAGTCACCTAGTGCAG,16800 fluorescence intensity (a.u.)
15,TAGCATGACCTTTCACCCATACATATGAGCTACTTCTCTTCGGAGTCACCTAGTGCAG,9280 fluorescence intensity (a.u.)
16,CTTTCTTTTTCCTTCTCTCTCTCTTTTCTTTCTTTTCTTTCGGAGTCACCTAGTGCAG,13600 fluorescence intensity (a.u.)
17,AACACTCACATCAAGTCATCAACCGACCTTGTCAAGTCAACGGAGTCACCTAGTGCAG,10600 fluorescence intensity (a.u.)
18,CAATTTGGCATTTGGCATTTGCTAGTCTATAGTAGCAAATCGGAGTCACCTAGTGCAG,8130 fluorescence intensity (a.u.)
19,GGAATCTGGGAGGTGGGTGGGCCCCACGGCGGAGACTCCGCGGAGTCACCTAGTGCAG,17200 fluorescence intensity (a.u.)
20,GTATTGCAATTTTTTTTTGTTTGTGTTGTATCTGTTCTCTCGGAGTCACCTAGTGCAG,8110 fluorescence intensity (a.u.)
21,ATGTACTCCCTCCGTTTCAAAATGTTTGACACCGTTGACTCGGAGTCACCTAGTGCAG,12300 fluorescence intensity (a.u.)
22,ATTTTCTACTCTTTTGGTCCCACTAGTCATAGACTCTTTTCGGAGTCACCTAGTGCAG,10800 fluorescence intensity (a.u.)
23,GCCCGTTGCTCATCTCTCTCATCGTTTATCGCATTAAAATCGGAGTCACCTAGTGCAG,17900 fluorescence intensity (a.u.)
24,CCCCAAAATACTCGACGCTGAACTTTCCCATCAGCTAGTACGGAGTCACCTAGTGCAG,8280 fluorescence intensity (a.u.)
25,AGTCCATCTAATTCGGCTGCACTCTTTTTCCCCTGTGAAGCGGAGTCACCTAGTGCAG,8530 fluorescence intensity (a.u.)
26,GTAATGGCATATTTGCAATTATCCCTTTGTTTATTTATTTCGGAGTCACCTAGTGCAG,8510 fluorescence intensity (a.u.)
27,GGCTTTAATTGATCACTATGAATACTTGGCTTGTTGTCATCGGAGTCACCTAGTGCAG,9040 fluorescence intensity (a.u.)
